Assay outcomes deposited in PubChem BioAssay by several laboratories.
EWS-Fli inh – inhibitors of EWS/Fli oncoprotein transcriptional activity | 350,000 compounds, 0.67% hits | inhibition, % at 12.6 µM | A673 NR0B1-luciferase reporter, viability-normalised | AID 651661;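 active means mean inhibition of at least 50% after viability correction, with every replicate also passing that limit; inconclusive means mean reaches 50% but only one of two replicates passes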;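 further: firefly luciferase signal divided by Alamar Blue viability fluorescence both relative to DMSO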
PAX8 inh HTS – lowers PAX8-driven luciferase in RMG-I cells | inhibition, % at 12.6 µM | 360,000 compounds, 1.2% hits | RMG-I TPO-luciferase reporter, SteadyGlo, 24 h | AID 652154;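 active means mean replicate inhibition at least 60% with every replicate also reaching 60%; inconclusive means only one of the two criteria is met; inactive means mean below 60% and not all replicates reaching 60%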;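 further: luciferase light reporting Pax8 driven TPO promoter activity; plate controls were median of neutral control wells for no effect and mitoxantrone controls for full effect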
LMP1 NFkB inh – Epstein-Barr LMP1 NF-kappaB reporter inhibition | LMP1-induced NF-kappaB luciferase reporter cells, luminescence | inhibition, % at 12.5 µM | AID 504558 | 350,000 compounds, 0.69% hits; in the data active means inhibition above about 41%; inconclusive means no clear call, values can overlap the other calls;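 further: 0% = neutral control wells and 100% = reference inhibitor control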
LGR2 inh – blocks bursicon-induced cAMP signaling via Drosophila LGR2. HEK293 LGR2, CRE-luciferase, bursicon-stimulated, 4 h. inhibition, % at 9.99 µM. 380,000 compounds, 0.35% hits;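 active means drop in luminescence signal, shown as inhibition above about 50% in the replicate tests, limit read from the data, passing the limit was not always enough; inconclusive means probably only some replicates passing the limit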;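 further: agonist challenge used bursicon conditioned medium at about half maximal strength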
TWEAK-Fn14 inh – inhibitors of TWEAK-Fn14 interaction signaling | inhibition, % at 10 µM | TWEAK-stimulated Fn14 reporter cells, luciferase luminescence, 8 h | AID 1159606 | 360,000 compounds, 2% hits; in the data active means inhibition above about 50%
TROY NFkB inh – inhibitors of TROY-dependent NF-kB signaling. Q293 LMP1-TROYcd NF-kB luciferase reporter, 4 h. inhibition, % at 10 µM. 360,000 compounds, 0.98% hits. AID 1347056;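 active means compounds whose plate-normalised and pattern-corrected inhibition of the luciferase reporter signal at the single screening dose is 50% or more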
An asterisk follows results filed as active; ? = inconclusive; . = no result given. A selection: hits, their analogues and other compounds. The true share with any hit is near 3.1%.

SMILES	EWS-Fli inh	PAX8 inh HTS	LMP1 NFkB inh	LGR2 inh	TWEAK-Fn14 inh	TROY NFkB inh
N#Cc1cccc(-c2ccc([C@H]3[C@H](CO)N4CCCCN(C(=O)Cc5ccncc5)C[C@@H]34)cc2)c1	.	-0.3	.	-8.1	.	.
CN1Cc2cnnn2-c2ccccc2C1C#N (centres undefined)	4.6	-6.8	-9.4	5.8	0.5	-1.8
CCN1C[C@]2(CO)CC[C@H](OC)[C@@]34C2[C@H](OC)[C@@](O)(C13)[C@@]1(O)C[C@H](OC)[C@H]2C[C@@H]4[C@@H]1[C@H]2OC	-6.7	-8.3	-3.2	-3.4	-7.3	16.9
COc1ccc(-n2nnnc2C(c2cccc(OC)c2OC)N2CCC(n3c(=O)[nH]c4ccccc43)CC2)cc1 (centres undefined)	7.4	29.8	.	?	43.8	33.1
C[C@H]1C[C@@H](C)C(=O)[C@@H]([C@H](O)CC2CC(=O)NC(=O)C2)C1	38.9	.	73.5*	94.8*	86.0*	66.3*
N#CC(C#N)=Cc1ccc(-c2ccccc2F)o1	20.3	-2.1	-20.3	.	70.1*	11.3
Cc1cc(OC(=O)CCNC(=O)OC(C)(C)C)c2c3c(c(=O)oc2c1)CCC3	.	.	3.6	?	62.9*	36.6
C=C1C(=O)O[C@@H]2C[C@@H](C)[C@H]3C=CC(=O)[C@]3(O)C[C@@H]12	12.5	44.9	-28.8	-0.7	-31.8	-36.3
CCCCCN1C(=O)c2cc(OC)ccc2[C@@]2(C(=O)OCC)Cc3cc(Cl)ccc3[C@@H]12	56.9*	16.3	.	66.6*	76.7*	51.8*
CCOC(=O)[C@]12Cc3cc4ccccc4cc3[C@H]1N(Cc1ccccc1)C(=O)c1ccccc12	26.7	21.8	.	34.6	68.3*	30.7
O=S1(=O)N(CCN2CC=C(c3c[nH]c4cc(F)ccc34)CC2)c2cccc3c2N1CCC3	12.8	85.0*	-0.1	10.7	25.5	0.0
CN(C)C(=O)[C@H]1[C@H](CO)[C@H]2Cn3c(cccc3=O)[C@@H]1N2CC1CC1	2.5	.	.	2.0	.	.
CCOC(=O)[C@]12Cc3cc(Cl)ccc3[C@H]1N(Cc1ccccc1)C(=O)c1cc(OC)ccc12	24.3	34.0	.	?	52.4*	28.9
CCCCN=C[C@]12CCC(O)CC1(O)CCC1[C@@H]2CC[C@]2(C)[C@H](C3C=CC(=O)O3)CCC12O (some centres undefined)	73.3*	107.2*	2.1	85.5*	76.3*	35.0
Nc1ccccc1C(=O)OCCOc1ccccc1	.	.	-14.0	.	67.0*	9.9
C[C@H]1O[C@@H](OC2CC[C@]3(C=O)[C@H]4CC[C@]5(C)[C@@H](C6=CC(=O)OC6)CC[C@]5(O)[C@@H]4CC[C@]3(O)C2)CC2OC(C)(C)OC21 (some centres undefined)	71.1*	108.4*	64.7*	80.9*	81.1*	42.2
O=C(Cc1ccccc1)N1CCCCN2[C@@H](CO)[C@H](c3ccc(C#Cc4ccccc4)cc3)[C@@H]2C1	.	26.7	.	12.2	.	.
Cc1ccccc1S(=O)(=O)N1[C@@H]2Cn3c(ccc(-c4cccnc4)c3=O)[C@H]1[C@@H](C(=O)O)[C@@H]2CO	-1.0	8.7	.	11.6	.	.
COc1ccc(C2=CC(c3ccc(OC)c(OC)c3)c3c(c4ccccc4oc3=O)O2)cc1OC (centres undefined)	57.7*	12.0	22.6	14.5	10.9	16.7
CCOC(=O)[C@]12Cc3cc(OC)ccc3[C@H]1N(CCC(=O)OC)C(=O)c1cc(OC)ccc12	9.1	-4.8	.	38.5	10.8	21.3
O=C(Cc1ccccn1)N1CCCCN2[C@H](CO)[C@H](c3ccc(-c4ccccc4F)cc3)[C@H]2C1	6.9	-10.5	.	-3.2	.	.
O=C(c1ccco1)c1cn(Cc2ccccc2)c2ccccc12	.	.	-4.7	-10.3	101.5*	-26.0
Cc1cccc(CN2CCN(Cc3ccc(Cl)cc3)CC2)c1	.	.	84.1*	.	19.6	4.6
O=C(Cc1ccccn1)N1CCCCN2[C@@H](CO)[C@H](c3ccc(-c4ccccc4F)cc3)[C@@H]2C1	26.3	67.2*	.	-8.5	.	.
COc1ccc(CN2Cc3cnnn3-c3ccccc3C2C#N)cc1 (centres undefined)	?	62.1*	14.9	96.5*	74.2*	46.3
